Screening data: PubChem BioAssay, National Center for Advancing Translational Sciences (NCATS)
Rows were chosen to be rich in hits. Some 1.5% of all compounds tested hit in one or more screens of this group.
PI5P4K alpha inh: inhibitors of human PI5P4K alpha | P48426 | PI5P4Kalpha enzyme, ADP-Glo luminescence, 60 min; stronger effect = lower value | max response, % | hit rate 1.2% among 330,000; active = max response of -50% or lower; inconclusive = between -30% and -50%; inactive = -30% or higher; note: value at the top dose of about 77 µM; % is set by controls: 0 for no effect and ±100 for the full control effect
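Compounds were pin-transferred onto PI5P4Kalpha and substrate in HEPES pH 7.4 buffer with EGTA, CHAPS and 5% DMSO. ATP (5 microM final) started the reaction, which ran 60 minutes at room temperature before ADP-Glo detection.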
FEN1 inhibitor: blocks human flap endonuclease 1 | hit rate 0.35% among 390,000 | Potency, µM (series often up to 114 µM), without a hit: at the highest dose activity change, negative = inhibition, hits mostly inhibitors | AID 588795 | Recombinant FEN1 flap cleavage, fluorescence, 15 min; note: potency is the fitted concentration of half-maximal effect; % is set by controls: 0 for no effect and ±100 for the full control effect; nearly all actives have a fitted effect of over 65% in size
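With each library titrated from low to high concentration, compounds met 10 nM FEN1 for 15 min at room temperature before 50 nM substrate was added; readings at 0 and 15 min fed four-parameter Hill curve fits.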
APEX1 inh: APE1 (human) endonuclease inhibition. hit rate 0.35% among 350,000. recombinant APE1, TAMRA/BHQ-2 abasic DNA cleavage fluorescence. Potency, µM (doses to about 65.8 µM), for inactives: at the highest dose activity change, negative = inhibition, actives largely listed as inhibitors;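 note: potency is the fitted concentration of half-maximal effect; plate controls were vehicle for no effect and reference inhibitor for full effect; nearly all actives have a fitted effect of over 55% in size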
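Quantitative HTS: incision of a TAMRA/BHQ-2 double-stranded substrate bearing a tetrahydrofuran abasic site by 0.75 nM APE1 raises fluorescence. Substrate 50 nM final, added after 15 min compound preincubation at room temperature; progress as third-minus-first kinetic read difference.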
WRN helicase inh-1: WRN helicase (human) inhibition. WRN helicase unwinding, fluorescent forked duplex, kinetic. Potency, µM (top dose mostly 114 µM), without a hit: at the top dose activity change, negative = inhibition, hits mostly inhibitors. hit rate 0.46% among 360,000; note: potency is the fitted concentration of half-maximal effect; % is set by controls: 0 for no effect and ±100 for the full control effect; nearly all actives have a fitted effect of over 55% in size
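WRN at 20 nM final preincubated with compound 15 min at room temperature; reaction started with 100 nM fluorophore/quencher forked duplex oligonucleotide and 2 mM ATP final. Unwinding followed kinetically by red fluorescence (ex 525, em 598 nm).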
BLM helicase inh-1: inhibitors of human Bloom syndrome helicase BLM; Potency, µM (titrated, usually from 56.1 µM), for the others: top-dose activity change, negative = inhibition, hits mostly inhibitors; P54132; recombinant BLM DNA unwinding, fluorescence dequenching; hit rate 0.2% among 350,000;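 note: potency is the fitted concentration of half-maximal effect; plate controls were vehicle for no effect and no enzyme for full effect; nearly all actives have a fitted effect of over 35% in size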
RECQ1 inh: inhibitors of human RECQ1 DNA helicase; Potency, µM (series often up to 57.3 µM), without a hit: at the highest dose activity, negative = inhibition, usual class: inhibitors; P46063; RECQ1 DNA unwinding, red fluorescence kinetic read; hit rate 0.54% among 240,000;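 note: potency is the fitted concentration of half-maximal effect; plate controls were vehicle for no effect and no enzyme for full effect; nearly all actives have a fitted effect of over 30% in size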
Target sequence (P46063 whole entry, looked up): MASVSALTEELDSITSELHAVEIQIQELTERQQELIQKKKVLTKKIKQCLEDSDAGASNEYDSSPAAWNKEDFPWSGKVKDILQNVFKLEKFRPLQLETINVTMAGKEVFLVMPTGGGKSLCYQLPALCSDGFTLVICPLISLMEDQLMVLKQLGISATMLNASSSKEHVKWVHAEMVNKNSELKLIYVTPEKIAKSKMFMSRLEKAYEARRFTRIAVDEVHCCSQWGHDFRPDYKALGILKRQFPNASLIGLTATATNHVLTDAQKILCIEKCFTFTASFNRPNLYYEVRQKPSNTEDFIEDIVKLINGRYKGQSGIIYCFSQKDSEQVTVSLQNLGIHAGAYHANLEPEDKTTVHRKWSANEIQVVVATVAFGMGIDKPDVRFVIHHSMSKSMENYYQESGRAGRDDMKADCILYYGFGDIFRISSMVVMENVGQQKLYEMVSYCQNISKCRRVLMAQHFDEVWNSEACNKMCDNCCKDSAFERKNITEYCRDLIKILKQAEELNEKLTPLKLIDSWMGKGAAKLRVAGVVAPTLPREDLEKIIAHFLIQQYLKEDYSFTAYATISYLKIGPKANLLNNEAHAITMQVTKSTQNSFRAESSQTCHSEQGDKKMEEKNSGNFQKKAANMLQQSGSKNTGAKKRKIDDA
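RECQ1T1 50 nM; forked duplex (20 bp + 30-nt ss tails) 200 nM, ATP 2 mM final; pH 8.0, 2 mM MgCl2, 2.5 ug/ml poly(dI-dC); 15 min compound preincubation; discontinuous kinetic read over 2 h at RT.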
WRN helicase inh-2: WRN helicase inhibition, cherry-pick retest. hit rate 63% among 610. Potency, µM (series often up to 57.1 µM), for inactives: at the top dose activity, negative = inhibition, actives largely listed as inhibitors. shares compounds with WRN helicase inh-1. WRN helicase DNA unwinding, fluorescence kinetic; note: potency is the fitted concentration of half-maximal effect; nearly all actives have a fitted effect of over 65% in size
TO displacement: binds DNA, flagged in WRN inhibitor counterscreen; thiazole orange DNA binding displacement, fluorescence; hit rate 10% among 610; shares compounds with WRN helicase inh-1; Potency, µM (titrated, usually from 57.1 µM), for the others: top-dose activity change, negative = inhibition, most hits filed as inhibitors; AID 720499;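 note: drop in dye fluorescence marks compound binding to DNA; potency is the fitted concentration of half-maximal effect; % is set by controls: 0 for no effect and ±100 for the full control effect; nearly all actives have a fitted effect of over 60% in size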
BLM helicase inh-2: counter-screen for WRN helicase inhibitors: human BLM helicase inhibition; shares compounds with WRN helicase inh-1; Recombinant BLM helicase DNA unwinding, red fluorescence; Potency, µM (series often up to 57.1 µM), inactives show at the highest dose activity change, negative = inhibition, usual class: inhibitors; hit rate 60% among 610; note: potency is the fitted concentration of half-maximal effect; nearly all actives have a fitted effect of over 60% in size
An asterisk follows results filed as active; i = inactive; ? = inconclusive; . = no result shown; [ ] = dose if it differs, or a comment. Unless noted, calls come from the whole dose curve; as a rule, active = well fitted curve in the direction sought with a large enough effect; inconclusive = small, poorly fitted or top-dose-only effect, or another doubt; inactive = no such curve, though single readings can be large; an effect the other way counts as inactive or inconclusive.

SMILES | PI5P4K alpha inh | FEN1 inhibitor | APEX1 inh | WRN helicase inh-1 | BLM helicase inh-1 | RECQ1 inh | WRN helicase inh-2 | TO displacement | BLM helicase inh-2
Cc1cccn2c(=O)cc(COc3cccc(NC(=O)COc4ccccc4)c3)nc12 | . | 10% | . | . | -1% | . | . | . | .
Cc1ccccc1NC(=O)/C(C#N)=C/c1ccc(Cl)cc1Cl | . | -21% | . | . | -7% | . | . | . | .
Cc1nn(-c2ccccc2)c(C)c1C(=O)NCc1cccs1 | 4 | -2% | ? | 2% | 2% | -6% | . | . | .
Cc1ccc(CNC(=O)C(C)n2nc(C)n3c(cc4sccc43)c2=O)cc1 (configuration not stated) | . | -1% | . | . | -5% | . | . | . | .
CC(C)(C)n1ncc2c(=O)n(Cc3cccc(-c4cccs4)c3)cnc21 | . | -47% | -6% | . | . | . | . | . | .
CC(=C/C(=O)O)/C=C/c1ccc(Cl)o1 | -14 | -9% | -3% | ? | 85% | -3% | 6.1µM* | -7% | 3µM*
O=C(CCc1ccc(O)c(O)c1)N/N=C/c1cc2c(cc1[N+](=O)[O-])OCO2 | ? | ? | -30% | ? | -20% | . | 22µM* | 30µM* | 8.6µM*
Oc1ccc(/C=N/N=C/c2ccc(O)c(O)c2)cc1O | -8 | ? | ? | 0.75µM* | ? | . | 0.61µM* | -16% | 1.1µM*
CSc1cc2c(s1)c1cnn(Cc3cccc(N)c3)c(=O)c1n2C | . | . | . | . | . | . | -12% | -8% | ?
Cc1ccc(N2C(=O)CS(=O)C(c3ccccc3)C2=O)cc1C (configuration not stated) | -26 | ? | -1% | 35µM* | 2% | 24% | ? | -11% | ?
CC(=O)OCCCNc1cc(Sc2ccc(C)cc2)c2nonc2c1[N+](=O)[O-] | -3 | -120% | 4% | 40µM* | -1% | 0% | -21% | -9% | -15%
CCN(C(=O)c1nn(-c2ccc(OC)c(Cl)c2)c(=O)c2c1c1ccccc1n2C)c1cc(OC)ccc1OC | . | 12% | . | . | -9% | . | . | . | .
Oc1cc2c(cc1C(c1ccc(Br)cc1)N1CCCC1)OCO2 (configuration not stated) | -102* | 1% | -1% | 45µM* | -10% | i | ? | -11% | ?
CCOC(=O)/C=C1\CN(Cc2ccc(OC)cc2)S(=O)(=O)c2ccc(C(F)(F)F)cc21 | . | -28% | . | . | . | . | . | . | .
N#C/C(=C/c1ccc(N2CCCCC2)o1)C(=O)Nc1ccc2ccccc2c1 | -3 | -10% | ? | ? | -12% | ? | ? | i | 22µM*
COc1ccc(-c2nnc(Nc3nc4c(OC)cccc4s3)o2)cc1 | . | ? | -2% | 45µM* | ? | -3% | 9.6µM* | -14% | 7.6µM*
CCn1c(SCC(=O)N2c3ccccc3Sc3ccccc32)nnc1-c1ccco1 | . | -14% | -2% | -17% | 0% | -4% | . | . | .
CCn1nc(CC(=O)Nc2nnc(CC(=O)N3CCCC3)s2)c2ccccc2c1=O | -2 | -3% | -9% | -3% | -1% | -10% | . | . | .
O=C(Nc1ccc2oc(=O)ccc2c1)c1ccc(-c2cccc([N+](=O)[O-])c2)o1 | -12 | ? | 2% | 10µM* | 5% | -4% | ? | ? | 1.5µM*
C=CCn1c(SCC(=O)NC2CCCC2)nnc1-c1cccnc1 | 3 | -4% | 11% | -3% | -1% | . | . | . | .
Cc1ccc2nc(CCl)[n+]([O-])c(-c3ccccc3)c2c1 | ? | 5% | 13% | 79µM* | -7% | . | -1% | -2% | -11%
Cc1cc(O)cc2c(=O)c3ccccc3sc12 | -10 | -19% | -11% | -4%[57.1 µM] | -5% | -5% | . | . | .
CCn1nc(C)c2c(-c3ccccc3)cc(=O)n(C(C)C(=O)NCCc3ccccc3)c21 (configuration not stated) | . | -16% | . | . | -2% | . | . | . | .
CC[n+]1c(/C=C/C=C/N(C(C)=O)c2ccccc2)sc2ccccc21 | ? | ? | 2% | 50µM* | -2% | -3% | 24µM* | i | -15%
COc1ccc(NC(=O)Cc2ccccc2F)cc1S(=O)(=O)N1CCCCC1 | 1 | 4% | -10% | 8% | . | . | . | . | .
Cc1cccc(Oc2coc3cc(OCC(=O)NC4CCCCC4)ccc3c2=O)c1 | . | ? | . | . | -2% | . | . | . | .
CC(C)(C)n1ncc2c(=O)n(Cc3ccc(Cl)c(C(F)(F)F)c3)cnc21 | . | 0% | -4% | . | . | . | . | . | .
